# Among all 1,800 compounds or so, about 710 (39%) were called active. Another 28% or so got no clear call; they are omitted.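 How the source made its calls: active means luciferase signal rise whose fitted curve crosses a set activity limit at or below the top valid tested dose; inconclusive means flat fit with 30 to 70% rise, or poor fit; inactive means signal falling, flat within 30%, or crossing above top dose.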 These entries were drawn from the full list. Entries with a potency or affinity are not part of this list.
# Test: luciferase activators in glycosylation-insensitive reporter cells, dose response, counter-screen for N-linked glycosylation inhibitor project, D54 LucT cells, luminescence, cherry pick (AID 624404)
# Details: D54 LucT luciferase reporter counterscreen, 24 h; series mostly up to 19.5 µM
row,SMILES,outcome
1,Cc1nc([N+](=O)[O-])c(Sc2nc3ccccc3[nH]2)n1Cc1ccccc1,inactive
2,COc1ccc(OC)c(NS(=O)(=O)c2ccc(SC)cc2)c1,inactive
3,O=C1/C(=C/c2ccccc2)CCc2ccc(Cl)nc21,inactive
4,c1cc2c3c(cccc3c1)C(N1CCCCC1)=N2,inactive
5,Nc1c(N(CCC2=CCCCC2)C(=O)COc2ccc(F)cc2Cl)c(=O)[nH]c(=O)n1Cc1ccccc1,inactive
6,COc1ccc(-c2cc(C(F)F)n3ncc(C(=O)N4CCc5ccccc54)c3n2)cc1,inactive
7,O=c1cc(-c2ccccc2)[nH]n1-c1nc2ccccc2[nH]1,inactive
8,CCCCCc1ccc(OCCC[n+]2ccccc2)c(CCCCC)c1,inactive
9,Cc1cnc(C(=O)OCC(=O)NC2CCCCCCC2)cn1,inactive
10,NC(=O)[C@H]1CC2(CC(c3cccc(NC(=O)COc4ccc(Cl)cc4)c3)=NO2)CN1C(=O)C(c1ccccc1)c1ccccc1 (stereo partly specified),inactive
11,O=C(N/N=C\c1cccnc1)c1cc(-c2ccccc2)nc2c(Cl)cccc12,inactive
12,COc1ccc(NC(=O)c2nc(C)c(C3(C)CC(c4ccccc4)=NO3)s2)cc1 (stereo unspecified),inactive
13,CCOC(=O)c1c(C)nc2sc3c(=O)n(-c4ccc(C)cc4)cnc3c2c1-c1ccc(OC)cc1,inactive
14,CCOC(=O)C1=C(Cc2ccc(F)cc2)C(=O)c2ccccc2C1=O,inactive
15,COc1ccc(Cn2c(=O)cc(N)n(-c3ccccc3C)c2=O)cc1,inactive
16,COC(=O)c1ccccc1NC(=O)Cn1nnc(-c2ccc(OC)cc2)n1,inactive
17,CC(C)CN(C(=O)COC(=O)CCSc1ccc(Cl)cc1)c1c(N)n(Cc2ccccc2)c(=O)[nH]c1=O,inactive
18,CCOc1ccc(OCC(=O)N(CCC2=CCCCC2)c2c(N)n(Cc3ccccc3)c(=O)[nH]c2=O)cc1,inactive
19,COc1ccc(-c2cc(-c3ccccc3)c(C#N)c(S(C)=O)n2)cc1 (stereo unspecified),inactive
20,Cc1cc(Br)cc2c(C(=O)Nc3c(C)n(C)n(-c4ccccc4)c3=O)cc(-c3cccs3)nc12,inactive
21,CCCn1c(CN2CCN(C(=O)OCC)CC2)nc2cc(NC(=O)CC)ccc21,inactive
22,CN1CCN(CC(=O)Nc2cc(N(C)C)nc3ccccc23)CC1,inactive

row,SMILES,outcome
1,CC(C)(C)NCC(O)CON=C1c2ccccc2-c2ccccc21 (stereo unspecified),inactive
2,Cc1ccccc1OCCOC(=O)c1c(-c2ccccc2)noc1C,inactive
3,Cc1ccc(-c2cc(C(F)F)n3ncc(C(=O)N4CCc5ccccc54)c3n2)cc1,inactive
4,CC(C)Oc1ccccc1C1CC(=O)Nc2cc3c(cc21)OCO3 (stereo unspecified),inactive
5,CCOc1cccc2sc(Nc3nc4ccc(NC(C)=O)cc4s3)nc12,inactive
6,Cc1cc(C)c2c(N)c3ccccc3nc2n1,inactive
7,CCc1ccc2nc3nc(C)cc(C)c3c(N)c2c1,inactive
8,C=CCN1c2ccccc2[C@]23C[C@@H](C(=O)OC)N(C(=O)c4ccc(Br)cc4)C2=NC(C(=O)OC)=C(C(=O)OC)[C@H]13,inactive
9,COC(=O)C1=C(C(=O)OC)[C@@H]2N(Cc3ccccc3)c3ccccc3[C@@]23C[C@@H](C(=O)OC)N(C(=O)c2cc(C)oc2C)C3=N1,inactive
10,CCCOC(=O)c1[nH]c2c(c1C)C(=O)CC(c1cccs1)C2 (stereo unspecified),inactive
11,COc1cc(/C=C2/C(=O)N(C)C(=S)N2C)ccc1OCc1cccc(F)c1,inactive
12,COc1ccc(/C=C2\SC(=S)N(CCC(=O)NC3CCCC3)C2=O)cc1OC,inactive
13,COc1cc2c3c(cccc3c1)C(=O)N(CCN1CCCC1)C2=O,inactive
14,Cc1ccc(C)c(N2CCN(S(=O)(=O)c3ccc(-c4ccc(=O)[nH]n4)o3)CC2)c1,inactive
15,CC(=O)c1cccc(-c2ccnc3c2CC(C(=O)NCc2cccs2)O3)c1 (stereo unspecified),inactive
16,CC1(C(=O)NCc2cccs2)Cc2c(-c3ccc(C(N)=O)cc3)ccnc2O1 (stereo unspecified),inactive
17,CC(=O)Nc1cccc(-c2ccnc3c2CC(C(=O)NCc2ccc(F)c(F)c2)O3)c1 (stereo unspecified),inactive
18,Cc1ccc(CNC(=O)Cc2ccc(-n3c(=O)[nH]c4ccsc4c3=O)cc2)cc1,inactive
19,COc1cc(C2CC(=O)Nc3cc(C)c(C)cc32)cc(OC)c1OC (stereo unspecified),inactive
20,CN1CCN(C(c2ccc(Br)cc2)c2cc(Cl)c3cccnc3c2O)CC1 (stereo unspecified),inactive
21,COc1ccc2noc3c2c1C(=O)c1ccccc1-3,inactive
22,CN(C)CCNc1ccc2nnn3c4ccc(O)cc4c(=O)c1c23,inactive

row,SMILES,outcome
1,COc1ccc2sc3cccc(NCCN(C)C)c3c(=O)c2c1,inactive
2,CCN(CC)CCCNc1ccc2ncn3c4ccc(O)cc4c(=O)c1c23,inactive
3,COc1cc(C)c2sc3ccccc3c(=O)c2c1NCCN(C)C,inactive
4,COc1ccc(-n2c(C)cc(C(=O)CCl)c2C)cc1,inactive
5,c1ccc2sc(Sc3ncnc4sccc34)nc2c1,inactive
6,COc1ccc2c(C)nc(Nc3nc(-c4ccccc4)cc(=O)[nH]3)nc2c1,inactive
7,COc1cc(OC)c(C2=NOC(C(=O)NCc3cccs3)C2)cc1Cl (stereo unspecified),inactive
8,COc1ccc(C2=NOC(C(=O)NCc3ccco3)C2)cc1OC (stereo unspecified),inactive
9,O=C(NCc1cccs1)C1CC(c2ccc(Cl)c(Cl)c2)=NO1 (stereo unspecified),inactive
10,Cn1c(SCC(=O)c2ccccc2)ncc(C(=O)Nc2ccc(F)cc2)c1=O,inactive
11,CC(=O)c1cccc(NC(=O)CSc2ncc(C(=O)Nc3ccccc3)c(=O)n2C)c1,inactive
12,CCn1cc2nc(SCC(=O)Nc3ccc(OC)cc3OC)n(Cc3ccc(OC)cc3)c(=O)c2n1,inactive
13,COc1ccc(CN(C)c2ncnc3sccc23)c(OC)c1OC,inactive
14,NC(N)=N/N=C/c1ccc2cccc(OCc3ccccc3)c2n1,inactive
15,O=C(N/N=C/c1cccnc1)c1cc(-c2ccc(Br)cc2)nc2ccccc12,inactive
16,Cc1ccc(/C=N/NC(=O)c2c(C)nc3ccc(Br)cn23)cc1,inactive
17,Cc1ccc(/C=N/NC(=O)CCn2nc(C)cc2C)c(C)c1,inactive
18,Brc1ccc(CSc2ccc3nnc(-c4cccnc4)n3n2)cc1,inactive
19,Cc1ccccc1OCCc1c(C)[nH]c(=S)[nH]c1=O,inactive
20,CCN1Cc2c(/C=C/c3ccccc3)nc3ccc(OC)cc3c2N(c2cccc(Cl)c2)C1,inactive
21,O=C(Nc1nc2ccccc2c(=O)s1)c1ccco1,inactive
22,COc1cc2nc(NC(=O)c3ccccc3)sc(=O)c2cc1OC,inactive

row,SMILES,outcome
1,Cc1ccc(C(=O)NC(=C(Cl)Cl)S(=O)(=O)c2ccc(C)cc2)cc1,inactive
2,CC(=O)N(C1=C(Cl)C(=O)c2ccccc2C1=O)C1CCCCC1,inactive
3,COc1ccccc1OCC(=O)NNC(=O)c1ccoc1C,inactive
4,COc1cc2cc(C(c3nnnn3C(C)(C)C)N3CCc4ccccc4C3)c(=O)[nH]c2cc1OC (stereo unspecified),inactive
5,Cc1cc(Nc2cc(Cl)cc(Cl)c2)nc(N)n1,inactive
6,CC(=O)c1ccc(Oc2cc(C)nc(-n3nc(C)cc3C)n2)cc1,inactive
7,CCN1/C(=C/c2ccc3ccccc3[n+]2CC)C=Cc2ccccc21,inactive
8,CCCCCCCCCCn1c2c(c(=N)c3c1CCC3)CCC2,inactive
9,COc1ccc2cc(C)c3nnc(SCC(=O)Nc4nc(-c5ccc(F)cc5)cs4)n3c2c1,inactive
10,COCCN(C(=O)CCl)C(C(=O)NC1CCCCC1)c1ccccc1C (stereo unspecified),inactive
11,COc1ccc(C(C)(O)c2nc(-c3ccc(F)cc3OC)cs2)cc1 (stereo unspecified),inactive
12,Nc1cccc2c1C(=O)N(C(=O)/C=C/c1ccc(F)cc1)C2=O,inactive
13,CC(=O)Cn1ncc(Br)c(Br)c1=O,inactive
14,Cn1c(Cl)cnc1C1CC(=O)c2cc(Cl)ccc2O1 (stereo unspecified),inactive
15,O=C(Nc1ccc(-c2nc3cc(NC(=O)c4cccs4)ccc3o2)cc1)c1cccs1,inactive
16,O=C(N/N=C\C=C\c1ccc([N+](=O)[O-])o1)c1cccs1,inactive
17,Cc1c(C(=O)Nc2ccc3oc(-c4cccnc4)nc3c2)oc2ccccc12,inactive
18,O=C(Nc1ccc(N2CCCC2)c(Cl)c1)c1ccc([N+](=O)[O-])o1,inactive
19,O=C(NCc1ccccc1)C(=O)NCC1COc2ccccc2O1 (stereo unspecified),inactive
20,CN=c1sc(C(=O)Nc2cccc(Cl)c2)cc(=O)n1C,inactive
21,O=C(CN1C(=O)/C(=C\c2ccc(F)cc2)Oc2ccccc21)N1CCN(c2ccccn2)CC1,inactive
22,O=C1CCCC2=C1C(c1ccc(Cl)cc1)n1c(s/c(=C\c3ccc4ccncc4c3)c1=O)=N2 (stereo unspecified),inactive

row,SMILES,outcome
1,COc1cccc(-n2c(SCC(=O)NC3CCCCC3)nc3n[nH]c(C)c3c2=N)c1,inactive
2,COc1ccc(C(=O)/C=C\c2ccc(NC(=O)c3cccs3)cc2)cc1,inactive
3,O=C1CCCN1CCCNc1nc(NCc2ccccc2)nc2ccsc12,inactive
4,Cc1ccsc1CNc1ncnc2ccc(-c3c(C)noc3C)cc12,inactive
5,COc1ccc(C(=O)c2cc([N+](=O)[O-])ccc2N2CCN(C)CC2)cc1,inactive
6,CN(C)c1ccc(/C=C/C(=O)c2ccc(C(C)(C)C)cc2)cc1[N+](=O)[O-],inactive
7,COc1cc(/C=C/C(=O)c2ccc3c(c2)OCCO3)cc(OC)c1OC,inactive
8,CCOc1cc(/C=C/C(=O)c2ccc3c(c2)OCCO3)ccc1OCC(=O)N(C)C,inactive
9,COC(=O)C(=Cc1ccc(-c2ccsc2C(=O)OC)o1)C(=O)OC,inactive
10,O=c1c2ccccc2sc2c(CO)ccc(NCCN3CCCCC3)c12,inactive
11,Cc1ccc2cc3c(N)c4c(C)ccc(C)c4nc3nc2c1,inactive
12,CC1=Nc2cc(C(=O)NCC3CCCO3)ccc2Sc2ccc(Br)cc21 (stereo unspecified),inactive
13,CCC1=Nc2cc(C(=O)NCc3ccco3)ccc2Sc2ccc(Cl)cc21,inactive
14,O=C(/C=C/c1ccc([N+](=O)[O-])cc1)/C=C/c1ccco1,inactive
15,CC(NC(=O)c1cccc2ccccc12)c1ccc2c(c1)CCCC2 (stereo unspecified),inactive
16,COc1cc2cc(/C=C/C(=O)c3ccco3)c(Cl)nc2cc1OC,inactive
17,CCOc1ccc2[nH]c(=O)c(CN(Cc3ccc(F)cc3)C(=O)c3ccco3)cc2c1,inactive
18,O=C(Oc1c(Cl)cc(Cl)c2cccnc12)c1ccco1,inactive

# — PubChem BioAssay AID624404 (Broad Institute, 2012)
